Screening data from PubChem.
The list is not random: actives were taken first. Their share in the collection is about 19%.
IL-1B inflam inh = qHTS for Inhibitors of Inflammasome Signaling: IL-1-beta AlphaLISA Primary Screen | THP-1 LPS/ATP IL-1B secretion, AlphaLISA, 16 h; stronger effect = lower value | activity change, % at 57.5 µM | 360,000 tested, 4.7% active | AID 743279, 2014; in the data active = activity change below about -50%; inconclusive = mostly about -30% to -49%
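THP-1 cells pretreated 1 hr with compounds (up to 57.5 uM final), then stimulated with LPS (250 ng/mL final) plus ATP (1.25 mM final); secreted IL-1B measured by AlphaLISA after 16 hr, decreased signal indicating inhibition.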
HT1080 IDH1KD tx = qHTS for induction of synthetic lethality in tumor cells producing 2HG: qHTS for the HT-1080-IDH1KD cell line; HT-1080 IDH1 knockdown viability, ATP luminescence, 48 h; Potency, µM (titrated, usually from 46.1 µM), without a hit: at the highest dose activity, negative = toxicity, most hits filed as cytotoxic; 360,000 tested, 2% active;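 note: potency is the fitted concentration of half-maximal effect; 0% = DMSO wells and -100% = cell-free medium wells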
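CellTiter-Glo luminescence after 48 h compound exposure at 37 degrees C of IDH1-knockdown HT-1080 cells in 5% FBS RPMI. %Activity scaled between DMSO wells and cell-free media wells, with curves fitted and assigned curve classes.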
TDP1 cell noCPT = qHTS for Inhibitors of human tyrosyl-DNA phosphodiesterase 1 (TDP1): qHTS in cells in absence of CPT. DT40 Tdp1-/- hTDP1 cells, no CPT, ATP luminescence, 48 h. Potency, µM (highest dose often 46.2 µM), for the others: at the top dose activity change, negative = growth inhibition, hits mostly inhibitors. 420,000 tested, 15% active. AID 686978, 2013; note: potency is the fitted concentration of half-maximal effect; nearly all actives have a fitted effect of over 55% in size
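Compound effects on proliferation are scored in DT40 Tdp1-/-;hTDP1 cells in the absence of CPT. ATP levels (CellTiter-Glo luminescence) are recorded after a ≥48 hr, 37 °C incubation.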
HT1080NT lethal = qHTS for induction of synthetic lethality in tumor cells producing 2HG: qHTS for the HT-1080-NT fibrosarcoma cell line; HT-1080-NT fibrosarcoma viability, CellTiter-Glo ATP luminescence, 48 h; Potency, µM (highest dose often 46.1 µM), inactives show at the highest dose activity, negative = less viability, hits mostly cytotoxic; 360,000 tested, 1.6% active;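 note: NT is the 2HG producing partner of a matched IDH1 knockdown line; potency is the fitted concentration of half-maximal effect; 0% = DMSO-treated cells and -100% = media-only wells without cells; nearly all actives have a fitted effect of over 55% in size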
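Toxicity toward the 2HG-producing NT line was scored as %Activity, normalised to DMSO and no-cell wells, from CellTiter-Glo luminescence after 48 hours' treatment.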
DT40 TDP1 CPT = qHTS for Inhibitors of human tyrosyl-DNA phosphodiesterase 1 (TDP1): qHTS in cells in presence of CPT | Potency, µM (highest dose often 46.2 µM), inactives show top-dose activity change, negative = growth inhibition, usual class: inhibitors | 420,000 tested, 12% active | chicken DT40 Tdp1-/-;hTDP1 cells + 20 nM CPT, ATP luminescence, 48 h; note: potency is the fitted concentration of half-maximal effect; nearly all actives have a fitted effect of over 55% in size
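Chicken DT40 Tdp1-/- cells complemented with human TDP1, 400 cells/well, exposed to compounds plus 20 nM camptothecin for at least 48 h at 37 C; viability read as ATP content by CellTiter-Glo luminescence.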
* hit, by the source's call; ? = inconclusive; / = no result shown. Unless noted, calls come from the whole dose curve; as a rule, active = well fitted curve in the direction sought with a large enough effect; inconclusive = small, poorly fitted or top-dose-only effect, or another doubt; inactive = no such curve, though single readings can be large; an effect the other way counts as inactive or inconclusive. Unless noted, % is set by controls: 0 for no effect and ±100 for the full control effect.

SMILES | IL-1B inflam inh | HT1080 IDH1KD tx | TDP1 cell noCPT | HT1080NT lethal | DT40 TDP1 CPT
Cc1nc(NCCc2ccc(F)cc2)c2nnn(Cc3ccccc3)c2n1 | 9 | 15% | 0% | 24% | 0%
CCC(=O)N1Cc2cc(C(=O)NCCOC)nc(-c3cccc(-c4ccc(C#N)cc4)c3)c2[C@H]1CCO | 0 | -9% | ? | -7% | -18%
CC(C)(C)c1nc(N2CCN(C(=O)c3ccco3)CC2)c2nnn(Cc3ccccc3)c2n1 | -52* | ? | 21µM* | ? | ?
CCOC(=O)c1cnc2c(C)cc(C)cc2c1Nc1ccc(S(=O)(=O)Nc2ncccn2)cc1 | 22 | 2% | -3% | 4% | -10%
CCOC(=O)N1CCN(C(=O)/C=C/c2ccc(C(C)(C)C)cc2)CC1 | ? | -5% | 16µM* | -12% | ?
O=C(Cc1cc(=O)[nH][nH]1)N/N=C/c1c(F)cccc1Cl | -10 | -2% | 34% | 0% | ?
Cc1nc2ccc3nc(NC(=O)c4ccc5c(c4)OCCO5)sc3c2s1 | -4 | 5% | 3% | 0% | ?
Cc1cc(CNC(=O)c2cc(-c3ccccc3)nc3ccccc23)nn1C | 18 | -1% | 21µM* | -3% | ?
Cc1ccc(N=Cc2ccc(O)cc2O)cc1F | -16 | 5% | 21µM* | -10% | ?
CCC(C)(C)NC(=O)Cn1c(-c2ccc(C)cc2)noc1=O | -10 | 2% | -4% | 11% | 5%
COc1cc(OC)cc(-c2nc3nc(C)c(CCC(=O)Nc4cc(F)ccc4F)c(C)n3n2)c1 | / | / | 8.2µM* | / | ?
O=S(=O)(c1ccccc1)N1CCCC1c1nc2ccccc2s1 (centres undefined) | 6 | -12% | 18µM* | -7% | ?
CC(=O)N1N=C2/C(=C/c3ccccc3)CCCC2C1c1ccccc1 (centres undefined) | -5 | ? | ? | ? | ?
Cc1cc(C)cc(NC(=O)CCc2nc3sc4c(c3c(=O)[nH]2)CCCC4)c1 | -4 | -13% | 10µM* | -14% | 4.6µM*
COc1ccc(-c2nc3scc(CCNS(=O)(=O)c4cccs4)n3n2)cc1 | / | / | 18µM* | / | 21µM*
O=Nc1c(O)n(Cc2c(Cl)cccc2Cl)c2ccccc12 | ? | ? | -20% | ? | 0%
C[C@@]12CCC=C[C@H]1[C@H](c1ccc3ccccc3c1)N(Cc1ccccc1)C2=O | 6 | ? | ? | ? | ?
CCCc1cc(=O)n2[nH]c(-c3ccc(OC)cc3)nc2n1 | -7 | 8% | -7% | 13% | -22%
COc1cc(NC(=O)C(CC(C)C)N2Cc3ccccc3C2=O)cc(OC)c1 (centres undefined) | / | / | ? | / | -15%
CCOc1ccc(C(=O)Nc2ccccc2CC)cc1[N+](=O)[O-] | -4 | 0% | -21% | 0% | -3%
Cc1cccc(-c2nnc3n(CCc4ccccc4)c(=O)c4ccccc4n23)c1 | / | / | 26µM* | / | ?
CC(C)=C1SC(N2CCN(c3ccc(Cl)cc3)CC2)=NC1=O | -60* | 4% | ? | 12% | ?
COc1cc(/C=C2\C(=O)ON=C2c2ccccc2)cc(Br)c1O | -29 | ? | 10µM* | 16µM* | 6.5µM*
NS(=O)(=O)c1ccc(NC(=O)COC(=O)c2cnccn2)cc1 | 11 | 17% | 0% | 11% | -29%
COC(=O)[C@@]12C[C@@H](CC(=O)NCc3ccc(OC)c(OC)c3)C(=O)N(Cc3ccc4c(c3)OCO4)C1=CCC(C)(C)C2 | -28 | -16% | 26µM* | -6% | 15µM*
SMILES | IL-1B inflam inh | HT1080 IDH1KD tx | TDP1 cell noCPT | HT1080NT lethal | DT40 TDP1 CPT
O=[N+]([O-])c1ccc(/C=N/Nc2ccnc3cc(Cl)ccc23)o1 | -94* | ? | 16µM* | ? | 15µM*
COc1ccc([C@H]2N[C@]3(CCCN(Cc4ccc(Cl)cc4)C3=O)[C@H]3C(=O)N(Cc4ccccc4)C(=O)[C@@H]23)cc1 | -22 | -21% | 23µM* | -14% | 18µM*
CN(CC(=O)Nc1ncn[nH]1)S(=O)(=O)c1cc(Cl)ccc1Cl | 23 | 0% | 3% | 2% | 12%
O=C(O)c1sc2ncccc2c1OCc1ccccc1 | 13 | 5% | -5% | 5% | 22%
COc1ccc(-n2cc(CNCCCN3CCCC3=O)c(-c3ccccc3Cl)n2)cc1 | ? | 6% | 16µM* | 2% | 16µM*
NCCCC[C@H]1CN=C(N)N1CCC12CC3CC(CC(C3)C1)C2 | -55* | 3% | ? | 6% | ?
CC1CC(C)(C)CC2(C1)NC(=O)N(CC(=O)Nc1c(F)cccc1F)C2=O (centres undefined) | -5 | 6% | 3% | 10% | 6%
COC(=O)[C@@]12C[C@@H](CC(=O)N3CCC(c4ccccc4)CC3)C(=O)N(CCc3ccc(OC)c(OC)c3)C1=CCC(C)(C)C2 | 0 | -21% | ? | -28% | ?
CC(C)c1nc2sc3c(c2c(=O)[nH]1)CC(C)(C)OC3 | -8 | 0% | 12% | 1% | 4%
CSc1nc2nc3c(cc2c(=O)n1-c1ccccc1C)CCCC3 | 7 | -2% | 7.3µM* | -13% | 7.3µM*
CN1CCN(C(=O)c2ccc(Cl)cc2)CC1 | 7 | 23% | -10% | 12% | -1%
O=C1C=CC(=O)N1Cc1ccccc1 | -73* | 18µM* | 2.3µM* | 2.6µM* | 1µM*
CN1C(=O)[C@@](O)(c2cn(C)c3ccccc23)c2cc(Br)ccc21 | 4 | -19% | ? | -30% | ?
C[n+]1c2n(c3ccccc31)N=C(c1ccc(-c3ccccc3)cc1)CS2 | ? | ? | 0.52µM* | ? | 0.58µM*
C(=N\Nc1nc2ccccc2s1)/c1ccc2c(c1)OCO2 | -19 | ? | ? | -27% | -20%
CC(C)N(Cc1ccccc1)C(=O)C1CCCN(c2ncnc3onc(-c4ccc(F)cc4)c23)C1 (centres undefined) | / | / | 5.2µM* | / | 7.3µM*
CC1CCN(c2ccc(NC(=O)c3ccc([N+](=O)[O-])o3)cc2)CC1 | -109* | 7.3µM* | 3.3µM* | 16µM* | 4.6µM*
Cc1cc(C)c2sc(N(CCN(C)C)C(=O)CCS(=O)(=O)c3ccccc3)nc2c1 | -14 | -6% | 18µM* | -12% | 23µM*
Cc1cc(C)nc(Nc2ccc(N3CCOCC3)cc2)n1 | -4 | 28% | -11% | 8% | -13%
COc1ccccc1NC(=O)CSc1nnnn1-c1ccc(F)cc1 | -17 | -2% | -24% | -3% | -8%
CC1CCN(Cc2c(C(=O)N/N=C/c3cc(Cl)ccc3O)nnn2-c2nonc2N)CC1 | 103 | 4.1µM* | 5.8µM* | ? | 4.6µM*
CCc1ccc(-c2csc(NC(=O)c3cccnc3)n2)cc1 | 20 | ? | 16µM* | -1% | ?
COc1ccc(Cn2c(=O)[nH]c3cc(C(=O)N4CCN(c5ccccn5)CC4)ccc3c2=O)cc1 | -16 | 4% | 23µM* | 2% | 15µM*
O=c1nc(Oc2ccccc2)nc2ncccn12 | -8 | ? | ? | ? | ?
